EP2 modulator: modulates human prostaglandin E2 receptor EP2 signaling; EP2-expressing cells, cAMP HTRF FRET, PGE2 co-stimulation; P43116; induction, % at 25 µM; 260,000 compounds, 0.83% hits; AID 940;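 active = compounds whose cAMP rise, as percent of the full-agonist control response, exceeds 60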;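 also: rat C6 glioma line stably carrying human EP2 under a CMV promoter; the protocol text gives 20 µM as final concentration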
Target sequence (P43116 whole entry, looked up): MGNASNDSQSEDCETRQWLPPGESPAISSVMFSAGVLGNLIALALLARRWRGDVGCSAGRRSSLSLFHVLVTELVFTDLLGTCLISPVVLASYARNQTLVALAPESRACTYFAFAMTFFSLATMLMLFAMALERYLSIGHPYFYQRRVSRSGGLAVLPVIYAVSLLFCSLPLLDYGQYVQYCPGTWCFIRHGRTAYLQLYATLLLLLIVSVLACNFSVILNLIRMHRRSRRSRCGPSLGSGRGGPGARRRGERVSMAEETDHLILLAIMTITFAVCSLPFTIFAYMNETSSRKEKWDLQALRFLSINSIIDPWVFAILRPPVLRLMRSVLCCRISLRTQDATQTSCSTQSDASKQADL
EP2 antag: blocks the human prostaglandin E2 receptor EP2. C6 glioma cells expressing human EP2, cAMP TR-FRET; cells stimulated with saturating PGE2. inhibition, % at 25 µM. 260,000 compounds, 0.52% hits. AID 1422;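 active = percent inhibition above 40 after rounding to a whole number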;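 also: rat C6 glioma host cells with rolipram phosphodiesterase inhibitor present; the protocol text gives 20 µM as final concentration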
S1P4 antag: human S1P4 receptor antagonism; S1P4-expressing cells, antagonist mode, reporter read-out; O95977; 220,000 compounds, 0.26% hits; inhibition, % at 4.98 µM; AID 1510; in the data active = inhibition above about 29%
S1P3 antagonist: antagonists of human S1P3 receptor; inhibition, % at 4.98 µM; Q99500; CHO S1P3 NFAT-BLA reporter, FRET fluorescence, antagonist mode; 170,000 compounds, 0.27% hits; AID 485;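 active = inhibition above the plate cutoff, the mean inhibition of test wells on that plate plus 3 SD, cut at about 28% in these data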;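 also: cells challenged with S1P at its EC80 of 0.8 µM; blue over green emission ratio from cleaved BLA substrate after 4 h stimulation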
Target sequence (Q99500 whole entry, looked up): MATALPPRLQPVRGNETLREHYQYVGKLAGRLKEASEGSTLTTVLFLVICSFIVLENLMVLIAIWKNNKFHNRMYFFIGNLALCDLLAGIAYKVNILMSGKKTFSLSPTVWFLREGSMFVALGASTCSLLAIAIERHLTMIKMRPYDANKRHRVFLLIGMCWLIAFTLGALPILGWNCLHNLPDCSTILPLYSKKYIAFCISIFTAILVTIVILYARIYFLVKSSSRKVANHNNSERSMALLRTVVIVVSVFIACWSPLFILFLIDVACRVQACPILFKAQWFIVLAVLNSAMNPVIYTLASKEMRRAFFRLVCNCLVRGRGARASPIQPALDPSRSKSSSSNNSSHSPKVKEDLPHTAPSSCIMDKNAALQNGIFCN
S1P4 ag: activates the human S1P4 receptor. S1P4-expressing cell line, agonist reporter assay. activation, % at 4.98 µM. 220,000 compounds, 0.35% hits; in the data active = activation above about 11%
EP2 cAMP induct: human EP2 receptor cAMP induction, negative in counter-screens | shares compounds with EP2 modulator | C6 glioma EP2 cells, cAMP HTRF induction; plus low (about EC15) PGE2 agonist | calls only at 20 µM (by protocol) | 1,300 compounds, 47% hits | AID 1080;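 active = cAMP induction above 50% in the main assay while under 30% in all four parallel counter assays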;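 also: rat C6 glioma cells stably expressing human EP2 receptor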
Large screens that a line does not name were inactive (follow-up assays come after a bar, where shown); ! = repeats disagree. The list is not random: actives were taken first. Their share in the collection is about 2%.

Brc1ccc(-c2ccc(/C=N/Nc3nc(N4CCOCC4)nc(N4CCOCC4)n3)o2)cc1	EP2 modulator 66.8 | EP2 cAMP induct active
CSc1nc2c(c(=O)[nH]1)CCCC2	none (no result: S1P3 antagonist)
CCCC(=O)c1c(C)nc2c(c1-c1ccc(OC)c(OC)c1)C(=O)c1ccccc1-2	none (no result: S1P4 antag, S1P3 antagonist, S1P4 ag)
CN(C)CCC1Sc2ccccc2Oc2ccccc21 (centres undefined)	none (no result: S1P3 antagonist)
COC(=O)c1cccc(C(=O)Nc2ccc(C)cc2Br)n1	none (no result: EP2 antag)
Cc1noc2ncnc(Sc3c(Cl)cccc3Cl)c12	EP2 modulator 66.1 (no result: S1P3 antagonist) | EP2 cAMP induct inactive
CCOc1ccc2nc(N3CCCC(O)C3)c(C#N)cc2c1 (centres undefined)	none (no result: S1P4 antag, S1P3 antagonist, S1P4 ag)
O=C(/C(=C/O)N=Nc1ccccc1)c1cccs1	EP2 modulator 81.1 | EP2 cAMP induct active
CCOC(=O)n1c(=O)n(Cc2ccc(Cl)c(Cl)c2)c2ccccc21	EP2 modulator 77.0 (no result: S1P3 antagonist) | EP2 cAMP induct active
CC(C)C(=O)N1CCN(c2ccccc2NC(=O)c2ccc(C#N)cc2F)CC1	none
O=C(O)c1ccc(-c2ccccc2Cl)o1	EP2 modulator 69.4 | EP2 cAMP induct inactive
COc1ccccc1Cn1nnc2c(=O)[nH]c(C3CCN(C(=O)c4ccc(F)cc4)CC3)nc21	none
CCc1ccc2[nH]c(=O)c(C(c3nnnn3CC3CCCO3)N3CCCc4ccccc43)cc2c1 (centres undefined)	EP2 modulator 77.0! | EP2 cAMP induct active
Cc1cccc(C)c1N1CCN(c2ccc3nnc(C(F)(F)F)n3n2)CC1	EP2 modulator 69.6 (no result: S1P3 antagonist) | EP2 cAMP induct active
Cc1nnc(SCC(=O)N2c3ccccc3C(C)(c3ccccc3)CC2(C)C)s1 (centres undefined)	EP2 modulator 67.2 | EP2 cAMP induct inactive
COc1cccc(CNc2ccc(F)c(Cl)c2)c1O	none
CC(C)CNC(=O)C(=O)NNC(=O)c1ccco1	none | EP2 cAMP induct inactive
Clc1ccc(-c2nc3ccccn3c2CN2CCCCC2)cc1	EP2 modulator 65.7 | EP2 cAMP induct inactive
CCOC(=O)c1sc2nccc(N(C)C)c2c1N=CNOCc1ccccc1	EP2 modulator 74.2 (no result: S1P3 antagonist) | EP2 cAMP induct active
Cc1cc(Oc2ccccc2F)nc(NCc2ccccc2)n1	EP2 modulator 65.8 (no result: EP2 antag, S1P3 antagonist) | EP2 cAMP induct active
COc1ccccc1C1c2[nH]c3ccccc3c2CCN1Cc1cnc(C)s1 (centres undefined)	EP2 modulator 80.2 | EP2 cAMP induct active
O=C(OCc1ccc(Cl)cc1)c1ccccc1C(=O)c1ccccc1	EP2 modulator 70.1 (no result: S1P3 antagonist) | EP2 cAMP induct active
CCOP(=O)(OCC)c1nc(-c2ccc(C)cc2)oc1NCc1ccccc1	EP2 modulator 80.7 | EP2 cAMP induct active
CCOC(=O)c1nnn(-c2nonc2N)c1CN1CCCCCC1	none
Cc1cccc(OCC(=O)Nc2nnn(C)n2)c1C	none (no result: S1P3 antagonist)
COc1cccc(CNC(=S)NC2CCCC2)c1	none
COc1ccc2nc3sc(C(=O)N4CCN(c5ccccc5)CC4)c(N)c3cc2c1	none (no result: S1P4 antag, S1P3 antagonist, S1P4 ag)
CCOC(=O)c1c(C)[nH]c(C=O)c1Cc1cccc(Cl)c1	EP2 modulator 68.9 | EP2 cAMP induct inactive
COc1ccc(N=Cc2cc(Cc3ccccc3Cl)cc([N+](=O)[O-])c2O)cc1OC	EP2 modulator 71.8 | EP2 cAMP induct active
CC(C)c1ccc(/C=N/Nc2cc(N3CCOCC3)nc(N3CCOCC3)n2)cc1	EP2 modulator 95.8 | EP2 cAMP induct active
CCOP(=O)(OCC)c1nc(-c2cccc3ccccc23)oc1NCc1ccccc1	EP2 modulator 76.7 (no result: S1P3 antagonist) | EP2 cAMP induct active
C#CCn1c(S(=O)(=O)Cc2ccc(F)cc2)nc(-c2ccccc2)c1-c1ccccc1	EP2 modulator 65.0 (no result: S1P3 antagonist) | EP2 cAMP induct active
O=C(CSc1nc2sc3c(c2c(=O)[nH]1)CCCC3)NCc1cccs1	none (no result: S1P4 antag, S1P3 antagonist, S1P4 ag)
Cn1c(=O)c2c(cn3ccc4ccccc4c23)n(C)c1=O	none (no result: S1P4 antag, S1P3 antagonist, S1P4 ag)
Cc1ccc(NC(=O)CSc2nc(C3CC3)nc3sc(C)c(C)c23)c(C)c1	none (no result: S1P4 antag, S1P3 antagonist, S1P4 ag)
Cc1cc(Oc2ccccc2)nc(NCc2ccccc2)n1	EP2 modulator 65.8 (no result: S1P3 antagonist) | EP2 cAMP induct active
CCC(=O)NNC(=O)CSc1nnc2c3c4c(sc3nc(C(C)C)n12)CC(C)CC4 (centres undefined)	none (no result: S1P4 antag, S1P3 antagonist, S1P4 ag)
CCOC(=O)C1=C(C)NC(=O)NC1c1ccc(NC(C)=O)cc1 (centres undefined)	none
Cn1cccc1C(=O)NC(=O)COC(=O)CNC(=O)c1ccc(Cl)cc1Cl	none
Cn1c(=O)c2c(nc(CN3CCN(c4ccccc4)CC3)n2Cc2c(F)cccc2Cl)n(C)c1=O	EP2 modulator 70.9 | EP2 cAMP induct inactive
CCN(CC)C(=O)CN1CCCC(c2ncncc2-c2cc(C)no2)C1 (centres undefined)	none (no result: EP2 antag, S1P4 antag, S1P3 antagonist, S1P4 ag)
COc1ccc(Cl)cc1-n1c(C)ccc1C	EP2 modulator 69.4 | EP2 cAMP induct inactive
O=C1CCC(C(=O)OCC(=O)N2N=C3/C(=C/c4ccccc4)CCCC3C2c2ccccc2)N1 (centres undefined)	EP2 modulator 77.8 (no result: S1P3 antagonist) | EP2 cAMP induct active
c1ccc(-c2nnc3sc(-c4ccncc4)nn23)cc1	none
Cc1sc(N)c(C(=O)c2ccccc2)c1C	none
CC1CCCC(C)N1C(=O)CSc1nnc(-c2ccncc2)n1Cc1ccccc1 (centres undefined)	none (no result: S1P4 antag, S1P3 antagonist, S1P4 ag)
COC(=O)c1ccccc1NC(=O)C(C)Oc1ccccc1 (centres undefined)	none | EP2 cAMP induct inactive
O=C(CCCN1C(=O)/C(=C/c2ccccc2Cl)SC1=S)NNC(=O)c1cccnc1	none
Cc1ccc(Cn2ncc(Cl)c(Cl)c2=O)cc1	none
CC(=O)Oc1c2c(c3c(c1CC=C(C)C)O[C@]14C(=C[C@@H]5CC1C(C)(C)OC4(C/C=C(\C)C(=O)O)C5=O)C3=O)OC(C)(CCC=C(C)C)C=C2 (some centres undefined)	none (no result: S1P4 antag, S1P3 antagonist, S1P4 ag) | EP2 cAMP induct inactive
N#C/C(=C\c1ccncc1)c1nc2ccccc2o1	none
Cc1ccc(-c2nnn(CC(=O)N3CCCC3)n2)o1	none (no result: S1P4 antag, S1P3 antagonist, S1P4 ag)
Cc1ccc(C(C)C)c(OCC(=O)N2CCCCC2)c1	none (no result: S1P4 antag, S1P3 antagonist, S1P4 ag)
Cc1cc2c(s1)c1cnn(CC(=O)N3CC(C)CC(C)C3)c(=O)c1n2C (centres undefined)	none (no result: EP2 antag, S1P4 antag, S1P3 antagonist, S1P4 ag)
COc1ccccc1/C=N/N(C(C)=O)c1nc(-c2ccc(F)cc2)cs1	EP2 modulator 73.2 (no result: S1P3 antagonist) | EP2 cAMP induct inactive
Cc1cccc(/C=N/Nc2cc(N3CCOCC3)nc(N3CCOCC3)n2)c1	EP2 modulator 79.5 | EP2 cAMP induct active
Cc1nn(C)cc1CN(Cc1ccc(F)cc1)C1CC(C)(C)NC(C)(C)C1	none (no result: S1P4 antag, S1P3 antagonist, S1P4 ag)
O=S(=O)(c1ccc(F)c(Cl)c1)N1CCCC1	EP2 modulator 68.1 (no result: S1P3 antagonist) | EP2 cAMP induct inactive
CSc1nc(Sc2ccccc2)c2ccccc2n1	EP2 modulator 78.8 (no result: S1P3 antagonist) | EP2 cAMP induct inactive
Cc1ccc(C(=O)NCCN2C3=NC[C@H](C(C)C)N3C[C@H]2Cc2ccc(O)cc2)cc1Br	none
O=C(CSc1nc2ccccc2o1)Nc1cc(C(F)(F)F)ccc1N1CCOCC1	EP2 modulator 80.1 (no result: S1P3 antagonist) | EP2 cAMP induct active
Cc1ccc2nc(SCC(=O)NCc3ccco3)c(C)cc2c1	EP2 modulator 68.6 | EP2 cAMP induct active
Cc1cc2c(o1)c1cnn(CC(=O)N(C)C)c(=O)c1n2C	none (no result: S1P4 antag, S1P3 antagonist, S1P4 ag)
